# Assay results reported in ChEMBL document CHEMBL3988442, “University of Dundee, Small-Polar-MMV Screening Library” (2021).
# For some assays here: Entries with a potency or affinity are not part of this list.
# Assays:
# Design in all cases: scale not given: direction of the effect not stated beside the values
# [1] = target: Protein translocase subunit SecA (Escherichia coli (strain K12)) (UniProt P10408); experiment: Assay to Identify E. coli SecA ATPase Inhibitors; type: functional; conditions: 30 µM
# [2] = target: T1, Ubiquitin-activating enzyme e1, putative (Leishmania donovani (strain BPK282A1)) (UniProt E9BSI1); experiment: Leishmania donovani Ubiquitin Activating Enzyme (LdE1); type: functional; conditions: 30 µM
# T1 sequence (whole entry): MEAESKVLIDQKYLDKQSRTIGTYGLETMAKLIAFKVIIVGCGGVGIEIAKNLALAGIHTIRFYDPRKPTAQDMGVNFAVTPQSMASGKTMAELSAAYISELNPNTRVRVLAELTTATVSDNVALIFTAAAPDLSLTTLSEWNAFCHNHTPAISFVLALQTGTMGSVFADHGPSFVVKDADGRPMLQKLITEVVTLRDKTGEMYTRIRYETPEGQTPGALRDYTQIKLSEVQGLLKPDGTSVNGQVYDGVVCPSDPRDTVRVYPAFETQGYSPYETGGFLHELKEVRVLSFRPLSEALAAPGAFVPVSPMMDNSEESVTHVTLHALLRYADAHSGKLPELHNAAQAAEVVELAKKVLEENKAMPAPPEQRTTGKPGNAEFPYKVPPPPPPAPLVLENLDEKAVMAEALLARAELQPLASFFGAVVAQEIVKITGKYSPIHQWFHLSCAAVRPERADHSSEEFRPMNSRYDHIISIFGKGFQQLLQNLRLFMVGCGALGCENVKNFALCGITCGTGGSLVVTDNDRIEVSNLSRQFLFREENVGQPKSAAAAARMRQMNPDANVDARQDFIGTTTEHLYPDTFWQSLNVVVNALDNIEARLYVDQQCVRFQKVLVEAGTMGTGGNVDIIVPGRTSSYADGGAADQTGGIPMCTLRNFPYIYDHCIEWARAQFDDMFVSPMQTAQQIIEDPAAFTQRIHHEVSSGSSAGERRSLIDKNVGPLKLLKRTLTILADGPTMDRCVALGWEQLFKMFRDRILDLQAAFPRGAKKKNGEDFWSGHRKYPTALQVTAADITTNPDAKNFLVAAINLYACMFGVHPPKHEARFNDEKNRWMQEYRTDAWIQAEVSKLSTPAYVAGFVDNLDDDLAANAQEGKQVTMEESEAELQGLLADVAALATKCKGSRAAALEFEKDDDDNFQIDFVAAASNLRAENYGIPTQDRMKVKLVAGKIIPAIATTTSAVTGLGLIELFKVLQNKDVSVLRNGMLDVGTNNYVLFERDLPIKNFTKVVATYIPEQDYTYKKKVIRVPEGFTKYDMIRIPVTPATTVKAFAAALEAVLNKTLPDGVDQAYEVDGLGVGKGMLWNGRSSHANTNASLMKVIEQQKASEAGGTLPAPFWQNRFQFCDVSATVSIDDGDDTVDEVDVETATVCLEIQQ
# [3] = target: AMP-activated protein kinase, AMPK (Homo sapiens) (UniProt P54646+O43741+P54619+Q9UGJ0+Q9Y478+Q13131+Q9UGI9); experiment: AMP-dependent Kinase enzyme assay. An in vitro enzyme assay that detects ADP turnover that is directly proportional to AMPK activity. This uses naive AMPK that is activated during the assay with MK-8722; type: functional; conditions: 30 µM
# [4] = target: Sialic acid-binding Ig-like lectin 9 (Homo sapiens) (UniProt Q9Y336); experiment: Hs-Siglec9 ALPHAscreen SOP 20170721; conditions: 10 µM
# Trypanosoma cruzi = experiment: Trypanosoma cruzi phosphomannomutase and mannose-1-phosphate guanylyltransferase assay; type: functional; conditions: 10 µM
# [5] = target: T2, Arginase-2, mitochondrial (Homo sapiens) (UniProt P78540); experiment: in vitro enzyme assay to detect the production of urea directly proportional to the activity of Arginase II; type: functional; conditions: 33.3 µM; also: in the data most compounds retested in dose-response had high values
# T2 sequence (whole entry): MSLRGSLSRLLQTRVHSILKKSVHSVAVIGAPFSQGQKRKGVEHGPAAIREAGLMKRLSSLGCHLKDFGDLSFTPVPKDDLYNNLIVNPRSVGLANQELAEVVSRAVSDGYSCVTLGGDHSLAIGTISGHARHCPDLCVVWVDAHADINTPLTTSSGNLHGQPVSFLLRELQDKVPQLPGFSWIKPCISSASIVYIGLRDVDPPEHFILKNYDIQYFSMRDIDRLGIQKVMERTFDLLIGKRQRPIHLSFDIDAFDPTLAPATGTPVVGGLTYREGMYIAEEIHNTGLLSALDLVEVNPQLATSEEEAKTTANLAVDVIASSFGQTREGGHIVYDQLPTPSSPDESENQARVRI
# [6] = target: T3, Proteasome subunit beta (Trypanosoma cruzi) (UniProt O96673); experiment: Trypanosoma cruzi proteasome chymotrypsin-like activity (TcProtChymo) assay.; also: in the data most compounds retested in dose-response had high values; type: functional; conditions: 9.37 µM
# T3 sequence (whole entry): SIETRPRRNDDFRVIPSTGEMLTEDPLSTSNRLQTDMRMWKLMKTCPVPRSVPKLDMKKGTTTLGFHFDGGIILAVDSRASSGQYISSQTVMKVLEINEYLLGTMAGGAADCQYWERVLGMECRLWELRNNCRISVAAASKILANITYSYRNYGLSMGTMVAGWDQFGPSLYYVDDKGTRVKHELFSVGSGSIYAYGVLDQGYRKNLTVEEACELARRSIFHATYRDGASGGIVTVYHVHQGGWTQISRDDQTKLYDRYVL
# Homo sapiens = species: Homo sapiens; experiment: To identify inhibition of the IFN signalling (Jak-Stat) pathway via expression of an eGFP reporter gene under the control of an IFN-stimulated response element (ISRE) containing MxA promoter.; type: functional; conditions: 30 µM
# [7] = target: T4, Tyrosyl-tRNA synthetase, putative (Trypanosoma cruzi (strain CL Brener)) (UniProt Q4DSP6); experiment: Trypanosoma cruzi tyrosyl tRNA synthetase (TcYRS) _High Tyrosine SOP; type: functional; conditions: 30 µM; also: in the data most compounds retested in dose-response had high values
# T4 sequence (whole entry): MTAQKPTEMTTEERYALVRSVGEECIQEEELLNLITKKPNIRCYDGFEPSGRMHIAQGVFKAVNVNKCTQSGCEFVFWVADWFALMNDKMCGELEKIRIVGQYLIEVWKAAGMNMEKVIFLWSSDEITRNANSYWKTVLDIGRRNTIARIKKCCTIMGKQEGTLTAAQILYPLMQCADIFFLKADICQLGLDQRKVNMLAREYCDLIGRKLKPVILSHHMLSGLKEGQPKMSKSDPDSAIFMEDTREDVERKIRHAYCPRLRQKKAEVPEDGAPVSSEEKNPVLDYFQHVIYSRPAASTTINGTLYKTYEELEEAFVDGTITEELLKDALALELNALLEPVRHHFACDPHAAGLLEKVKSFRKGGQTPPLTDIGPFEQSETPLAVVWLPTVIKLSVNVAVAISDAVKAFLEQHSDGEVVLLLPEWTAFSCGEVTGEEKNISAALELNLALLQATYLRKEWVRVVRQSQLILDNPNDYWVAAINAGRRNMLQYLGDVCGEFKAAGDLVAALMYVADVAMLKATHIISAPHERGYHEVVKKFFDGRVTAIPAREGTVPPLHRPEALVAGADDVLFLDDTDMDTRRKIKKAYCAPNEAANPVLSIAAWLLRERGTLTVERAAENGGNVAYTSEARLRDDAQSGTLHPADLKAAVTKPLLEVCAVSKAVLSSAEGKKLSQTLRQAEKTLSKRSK
# [8] = target: T4, Tyrosyl-tRNA synthetase, putative (Trypanosoma cruzi (strain CL Brener)); experiment: Trypanosoma cruzi tyrosyl tRNA synthetase (TcYRS) SOP; type: functional; conditions: 30 µM
# [9] = target: Chromo domain-containing protein 1 (Saccharomyces cerevisiae (strain ATCC 204508 / S288c) (Baker's yeast)) (UniProt P32657); experiment: ScCHD-1 Enzyme Inhibition Assay; type: functional; conditions: 30 µM; also: in the data most compounds retested in dose-response had high values
# Chromo domain-containing protein 1 (Saccharomyces cerevisiae (strain ATCC 204508 / S288c) (Baker's yeast)), sequence (P32657 whole entry, the tested form may be a part): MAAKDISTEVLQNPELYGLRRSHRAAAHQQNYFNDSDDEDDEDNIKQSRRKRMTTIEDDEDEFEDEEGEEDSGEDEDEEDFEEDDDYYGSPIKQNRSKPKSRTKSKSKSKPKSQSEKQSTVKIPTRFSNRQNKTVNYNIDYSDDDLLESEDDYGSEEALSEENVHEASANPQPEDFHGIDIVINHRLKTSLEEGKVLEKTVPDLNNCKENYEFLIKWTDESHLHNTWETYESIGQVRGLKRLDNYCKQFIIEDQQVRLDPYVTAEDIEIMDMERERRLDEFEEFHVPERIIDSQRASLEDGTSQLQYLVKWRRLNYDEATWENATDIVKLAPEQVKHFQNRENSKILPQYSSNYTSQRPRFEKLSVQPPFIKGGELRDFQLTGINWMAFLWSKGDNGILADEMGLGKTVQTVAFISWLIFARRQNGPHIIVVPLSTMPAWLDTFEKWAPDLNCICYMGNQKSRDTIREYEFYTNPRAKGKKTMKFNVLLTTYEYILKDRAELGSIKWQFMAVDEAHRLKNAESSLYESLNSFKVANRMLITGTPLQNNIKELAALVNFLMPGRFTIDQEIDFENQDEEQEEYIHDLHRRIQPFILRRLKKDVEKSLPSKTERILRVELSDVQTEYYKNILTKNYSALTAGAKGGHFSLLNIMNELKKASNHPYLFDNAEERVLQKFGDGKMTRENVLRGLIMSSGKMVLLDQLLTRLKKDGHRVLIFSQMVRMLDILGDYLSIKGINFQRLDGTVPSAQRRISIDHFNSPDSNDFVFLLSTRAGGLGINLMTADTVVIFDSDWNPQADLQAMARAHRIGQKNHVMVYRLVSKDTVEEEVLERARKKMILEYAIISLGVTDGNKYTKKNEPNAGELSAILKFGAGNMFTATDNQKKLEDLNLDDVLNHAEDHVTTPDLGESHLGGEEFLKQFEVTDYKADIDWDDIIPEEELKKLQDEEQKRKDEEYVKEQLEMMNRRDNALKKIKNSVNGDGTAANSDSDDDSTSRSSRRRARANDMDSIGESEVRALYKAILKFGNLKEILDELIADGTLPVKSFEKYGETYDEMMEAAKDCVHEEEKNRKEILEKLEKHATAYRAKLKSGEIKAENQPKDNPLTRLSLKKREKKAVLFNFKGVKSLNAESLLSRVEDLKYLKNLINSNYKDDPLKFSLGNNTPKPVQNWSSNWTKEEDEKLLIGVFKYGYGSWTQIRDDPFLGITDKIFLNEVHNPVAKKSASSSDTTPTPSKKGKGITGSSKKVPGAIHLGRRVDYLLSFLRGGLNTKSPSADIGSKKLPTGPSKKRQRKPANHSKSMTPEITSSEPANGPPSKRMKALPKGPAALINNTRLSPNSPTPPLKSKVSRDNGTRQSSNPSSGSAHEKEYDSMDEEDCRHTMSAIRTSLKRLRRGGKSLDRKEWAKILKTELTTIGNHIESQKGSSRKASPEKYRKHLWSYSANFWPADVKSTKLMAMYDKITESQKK
# Sialic acid-binding Ig-like lectin 9 (Homo sapiens), sequence (Q9Y336 whole entry): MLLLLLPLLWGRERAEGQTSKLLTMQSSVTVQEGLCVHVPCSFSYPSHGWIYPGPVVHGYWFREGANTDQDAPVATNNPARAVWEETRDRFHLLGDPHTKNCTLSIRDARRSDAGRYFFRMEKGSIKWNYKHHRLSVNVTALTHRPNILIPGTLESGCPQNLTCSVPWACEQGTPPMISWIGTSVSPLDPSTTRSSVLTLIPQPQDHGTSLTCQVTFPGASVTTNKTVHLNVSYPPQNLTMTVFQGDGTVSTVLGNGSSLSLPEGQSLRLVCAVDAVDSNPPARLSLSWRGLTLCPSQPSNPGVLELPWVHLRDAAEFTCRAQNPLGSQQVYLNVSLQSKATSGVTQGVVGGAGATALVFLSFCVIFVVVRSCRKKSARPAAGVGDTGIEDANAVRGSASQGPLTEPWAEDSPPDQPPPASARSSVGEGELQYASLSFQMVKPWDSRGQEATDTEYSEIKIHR
# Protein translocase subunit SecA (Escherichia coli (strain K12)), sequence (P10408 whole entry): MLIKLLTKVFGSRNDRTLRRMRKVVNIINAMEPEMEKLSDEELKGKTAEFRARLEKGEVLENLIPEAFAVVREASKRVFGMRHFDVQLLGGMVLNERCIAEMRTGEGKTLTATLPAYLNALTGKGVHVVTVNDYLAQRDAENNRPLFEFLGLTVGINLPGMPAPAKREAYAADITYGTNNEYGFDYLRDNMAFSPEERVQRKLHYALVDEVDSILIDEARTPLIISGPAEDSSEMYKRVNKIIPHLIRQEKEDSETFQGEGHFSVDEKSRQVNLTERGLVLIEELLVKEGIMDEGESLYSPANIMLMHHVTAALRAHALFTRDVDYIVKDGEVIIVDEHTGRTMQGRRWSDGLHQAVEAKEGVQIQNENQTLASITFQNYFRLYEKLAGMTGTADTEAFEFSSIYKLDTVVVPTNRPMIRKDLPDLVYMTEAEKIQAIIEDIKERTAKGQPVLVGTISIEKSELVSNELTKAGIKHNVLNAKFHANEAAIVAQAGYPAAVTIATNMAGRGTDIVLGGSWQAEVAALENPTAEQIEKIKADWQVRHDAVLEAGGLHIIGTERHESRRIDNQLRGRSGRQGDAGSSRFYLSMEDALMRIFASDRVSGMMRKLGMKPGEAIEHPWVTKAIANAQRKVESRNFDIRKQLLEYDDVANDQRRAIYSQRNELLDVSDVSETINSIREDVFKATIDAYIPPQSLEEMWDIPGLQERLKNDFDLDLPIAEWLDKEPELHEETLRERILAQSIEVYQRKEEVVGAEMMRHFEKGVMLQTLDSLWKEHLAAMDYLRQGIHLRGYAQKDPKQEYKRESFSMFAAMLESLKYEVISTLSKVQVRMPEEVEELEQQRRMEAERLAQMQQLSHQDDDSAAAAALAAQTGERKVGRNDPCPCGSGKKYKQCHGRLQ
SMILES,Percent Effect [1],Percent Effect [2],Percent Effect [3],Percent Effect [4],Percent Effect (Trypanosoma cruzi),Percent Effect [5],Percent Effect [6],Percent Effect (Homo sapiens),Percent Effect [7],Percent Effect [8],Percent Effect [9]
Cc1nc(C)n(CC2CCCCN2CC(=O)N(C)Cc2ccco2)n1 (configuration not stated),-1.21%,0%,13.5%,5.38%,2.45%,0.21%,11.9%,5.11%,0%,-2.35%,-7.89%
Cc1cccc(N2CCN(CCNC(=O)C(C)n3cncn3)CC2)c1 (configuration not stated),-4.94%,28.9%,-8.42%,-3.17%,3.83%,-3.96%,15%,9.51%,7.39%,23.5%,-10.7%
CC(=O)c1cc(CC(=O)NCc2c(F)cccc2F)cs1,2.08%,5.41%,-0.986%,2.88%,4.44%,10.5%,2.76%,17.2%,0.529%,7.32%,0.311%
Cn1c(NCC(O)c2ccc(F)cc2F)c(C#N)c(=O)n(C)c1=O (configuration not stated),-4.86%,17.7%,-12.9%,-5.84%,1.6%,6.46%,4.01%,-3.56%,5.42%,13.9%,-7.19%
CCc1nccn1C1CCCN(C(=O)c2ccc3[nH]c(=O)[nH]c3c2)C1 (configuration not stated),-10.8%,7.79%,-15.1%,18.9%,8.24%,2.85%,5.41%,14.2%,8.74%,21.9%,-4.1%
NC(=O)C1CN(C(=O)Nc2ccccc2SC(F)(F)F)CCO1 (configuration not stated),-2.59%,10.8%,-2.48%,12.1%,7.15%,-1.29%,4.31%,9.57%,5.94%,18.3%,-7.87%
O=C(N1CCOCC1)[C@@]12CCO[C@@H]1CCN(Cc1ccccc1F)C2,-0.952%,-4%,-2.07%,6.8%,-6.88%,29.8%,12.2%,0.338%,1.06%,-2.56%,-3.56%
O=C(CCc1nccs1)N1CCCC(N2CCNC2=O)C1 (configuration not stated),-3.25%,11%,5.41%,-1.3%,-2.35%,5%,8.16%,4.48%,4.3%,10%,-4.2%
Fc1ccc(-c2nnc(CN3CCCC3Cn3cncn3)o2)cc1 (configuration not stated),-1.9%,5.2%,-0.239%,9.41%,6.93%,0.712%,7.26%,-14.3%,4.85%,19.5%,-10.5%
CCn1ncc2c1C(COC)CN(Cc1ccsc1)C2 (configuration not stated),-3.96%,18.9%,-9.13%,5.54%,1.47%,1.24%,6.95%,5.76%,7.53%,16.1%,-11.9%
Cc1nc(CCN(C)C(=O)C2COc3ccccc3C2)no1 (configuration not stated),-7.54%,13%,-6.34%,19.8%,8.55%,5.52%,16.1%,-0.00401%,5.38%,13.6%,-7.23%
COc1ccccc1[C@@H]1CN(Cc2cc(C(C)(C)C)[nH]n2)C[C@H]1C(=O)O,-3.72%,18.1%,-4.78%,2.73%,4.18%,5.3%,20.2%,0.766%,5.26%,10.3%,-3.34%
CCN1CCC(NC(=O)CN2CCCC2Cn2nc(C)cc2C)CC1 (configuration not stated),-3.31%,2.7%,-2.56%,6.76%,-3.3%,-5.61%,-0.54%,3.04%,4.43%,1.24%,0.399%
CCCOCC(=O)NC1CCc2nc(C)cn2C1 (configuration not stated),-4.43%,5.26%,8.68%,1.69%,-2.04%,-9.47%,17.2%,0.806%,7.45%,13%,-0.543%
CCCc1nc(CN2CCN(Cc3noc(CCC)n3)CC2)no1,-5.83%,13.9%,-4.71%,0.206%,-0.718%,-8.39%,10.5%,7.72%,11.5%,17.7%,-33.6%
O=S(=O)(Cc1ccccc1)NCC1CCN(c2cnccn2)CC1,-2.03%,10.4%,5.37%,-3.08%,-6.02%,-3.23%,10.4%,9.96%,3.17%,6.41%,-7.97%
Cc1ccc(CN2Cc3c(C(=O)N(C)C)nn(C)c3C2)s1,-0.916%,-19.2%,-24.4%,6.15%,6.75%,-1.2%,7.79%,-12.5%,3.12%,11.1%,-3.35%
Fc1cnc(N2CCn3cc(CNc4ccccn4)nc3C2)nc1,0.222%,-2.67%,7.82%,16.2%,-0.193%,-56.1%,3.76%,7.84%,-1.04%,-5%,-2.56%
O=C1CCCN1CC1CN(C(=O)CC2CCCC2)Cc2nccn2C1 (configuration not stated),-4.26%,7.79%,4.17%,6.88%,-1.08%,0.645%,11.7%,-6.04%,4.23%,11.5%,-9.36%
CCN(C(=O)CN(C)C(c1cccc(F)c1)c1ccccn1)C1CC1 (configuration not stated),-1.83%,-5.2%,-4.08%,9.51%,6.74%,-2.49%,2.37%,4.69%,6.8%,7.32%,-10.2%
O=C(NCC1CC1)C1=NOC2(CCN(Cc3ccc4c(c3)OCO4)C2)C1 (configuration not stated),-4.9%,8%,8.35%,5%,-2.51%,-50.4%,11.1%,0.899%,0%,-17.5%,-6.02%
Cc1noc(-c2ccc(N3CCCC(C(=O)N4CCSCC4)C3)nc2)n1 (configuration not stated),-5.7%,-2.74%,24%,1.74%,-3.92%,-1.36%,6.57%,-0.682%,1.07%,2.5%,-3.84%
